# Records with an inconclusive call do not appear. Where a call stands in place of a potency, no number is given. Values without a mark were called inactive. Calls of active or inactive are those of the source. Unless noted, calls come from the whole dose curve; as a rule, active = well fitted curve in the direction sought with a large enough effect in the repeat runs; inconclusive = weak or mixed curves; inactive = no such curve, though single readings can be large; an effect the other way counts as inactive or inconclusive.
# Legend:
# [1] = qHTS assay to identify small molecule agonists of the peroxisome proliferator-activated receptor delta (PPARd) signaling pathway - cell viability counter screen (AID 743211); note: nearly all actives have a fitted effect of over 55% in size; note: potency is the fitted concentration of half-maximal effect
# Method in brief: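 Viability of GeneBLAzer PPARd UAS-bla HEK293H cells was assessed after 17 h compound incubation at 37C, using CellTiter-Glo reagent added after the reporter read and luminescence recorded 30 min later.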
# [2] = target: Bile acid receptor (Homo sapiens) (UniProt Q96RI1); test: qHTS assay to identify small molecule agonists of the farnesoid-X-receptor (FXR) signaling pathway (AID 743220; active = well fitted activation curve with a large enough effect in the signal ratio in the repeat runs, not every such curve was filed as active; the % refers to the signal ratio)
# Method in brief: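 Beta-lactamase reporter under UAS control in GeneBLAzer FXR HEK 293T cells (5000/well) measured with LiveBLAzer FRET substrate after 2 h at room temperature. Compound exposure lasted 16 h at 37C.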
# [3] = qHTS assay to identify small molecule agonists of the vitamin D receptor (VDR) signaling pathway - cell viability counter screen (AID 743224); note: nearly all actives have a fitted effect of over 50% in size; note: potency is the fitted concentration of half-maximal effect
# Method in brief: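 VDR-bla cell line, quantitative HTS format; 16 h compound incubation (37C, 5% CO2); ATP-based CellTiter-Glo luminescence measured in the reporter assay wells.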
# [4] = qHTS assay to identify small molecule antagonists of the vitamin D receptor (VDR) signaling pathway - cell viability counter screen (AID 743225); note: nearly all actives have a fitted effect of over 50% in size; note: potency is the fitted concentration of half-maximal effect
# Method in brief: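 Cells (VDR-UAS-bla HEK 293T) are plated, rested 4 h at 37C, dosed with compound and 3 nM final 1-alpha,25-dihydroxy vitamin D3, and incubated 16 h. Viability is taken from CellTiter-Glo luminescence in the reporter wells.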
# [5] = qHTS assay to identify small molecule antagonists of the retinoid-related orphan receptor gamma (ROR-gamma) signaling pathway - cell viability counter screen (AID 1159520); note: nearly all actives have a fitted effect of over 50% in size; note: potency is the fitted concentration of half-maximal effect
# Method in brief: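 Tet-on ROR gamma CHO cells were given compounds for 2 hr, then doxycycline hyclate at 1 uM final, and incubated 16 hr at 37 C. Viability was measured as ATP content by CellTiter-Glo luminescence.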
# [6] = qHTS assay to identify small molecule agonists of the AP-1 signaling pathway (AID 1159526; calls by dose curve)
# [7] = qHTS assay to identify small molecule antagonists of the retinoid acid receptor (RAR) signaling pathway - cell viability counter screen (AID 1159551); note: nearly all actives have a fitted effect of over 35% in size
# Method in brief: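 Following overnight attachment, C3RL4 reporter cells received DMSO-dissolved compounds and then retinol (1 uM final). Six hours later at 37 C, ATP content was measured by CellTiter-Glo luminescence.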
# [8] = qHTS assay to identify small molecule antagonists of the retinoic acid receptor (RAR) signaling pathway (AID 1159552; note: nearly all actives have a fitted effect of over 50% in size; note: potency is the fitted concentration of half-maximal effect)
# Method in brief: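 Quantitative HTS in C3RL4 RARE-luciferase reporter cells. Compounds were added with 1 uM (final) retinol; luminescence was read after 6 hr.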
# [9] = target: Peroxisome proliferator-activated receptor delta (Homo sapiens) (UniProt Q03181); test: qHTS assay to identify small molecule agonists of the peroxisome proliferator-activated receptor delta (PPARd) signaling pathway (AID 743212; calls by dose curve)
# Method in brief: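 GeneBLAzer UAS-bla HEK293H cells carrying a PPARδ construct were exposed to compounds at 37 °C. Beta-lactamase activity was read by FRET fluorescence after 2 h at room temperature with LiveBLAzer B/G substrate.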
# [10] = target: Nuclear receptor ROR-gamma (Homo sapiens) (UniProt P51449); test: qHTS assay to identify small molecule antagonists of the retinoid-related orphan receptor gamma (ROR-gamma) signaling pathway (AID 1159521; note: nearly all actives have a fitted effect of over 50% in size; note: potency is the fitted concentration of half-maximal effect)
# Method in brief: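 RORγ antagonism is scored from reduced reporter luminescence in Tet-on CHO cells. Induction used 1 uM final doxycycline hyclate for 16 h at 37 C, following a 2 h compound exposure.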
# [11] = qHTS assay to identify small molecule agonists of the AP-1 signaling pathway - cell viability counter screen (AID 1159525; calls by dose curve; note: nearly all actives have a fitted effect of over 55% in size)
# Method in brief: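 AP-1-bla ME-180 cells in Opti-MEM with 0.5% dialyzed FBS, compound exposure 5 h at 37 C in 15-point titration. Viability read in the same wells as ATP content by CellTiter-Glo luminescence, normalised to tetra-n-octylammonium bromide and DMSO controls.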
# [12] = qHTS assay to identify small molecule antagonists of the peroxisome proliferator-activated receptor delta (PPARd) signaling pathway - cell viability counter screen (AID 743213); note: nearly all actives have a fitted effect of over 50% in size; note: potency is the fitted concentration of half-maximal effect
# Method in brief: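 PPARd-bla HEK293H cells were treated with compounds plus agonist L165041 (300 nM final) for 17 h at 37 C. Viability was then read in the same wells by CellTiter-Glo luminescence after 30 min at room temperature.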
# [13] = target: Bile acid receptor (Homo sapiens) (UniProt Q96RI1); test: qHTS assay to identify small molecule antagonists of the farnesoid-X-receptor (FXR) signaling pathway (AID 743217; active = well fitted inhibition curve with a large enough effect in the signal ratio in the repeat runs, not every such curve was filed as active; the % refers to the signal ratio)
# Method in brief: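 Beta-lactamase reporter under UAS control in HEK 293T cells; compound exposure 16 h at 37 °C in the presence of chenodeoxycholic acid (50 uM final); signal from B/G FRET substrate after 2 h at room temperature.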
# [14] = qHTS assay to identify small molecule agonists of the farnesoid-X-receptor (FXR) signaling pathway - cell viability counter screen (AID 743218); note: nearly all actives have a fitted effect of over 45% in size
# Method in brief: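 In GeneBLAzer FXR-UAS-bla HEK 293T cells, compounds act for 16 h at 37 C. Cell viability is then scored in the reporter wells by CellTiter-Glo, 30 min at RT, luminescence.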
# [15] = qHTS assay to identify small molecule antagonists of the farnesoid-X-receptor (FXR) signaling pathway - cell viability counter screen (AID 743221; active = well fitted cell-killing curve with a large enough effect in the repeat runs, not every such curve was filed as active; note: nearly all actives have a fitted effect of over 50% in size)
# Method in brief: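 Quantitative HTS of the Tox21 10K library run in parallel with the beta-lactamase reporter read. HEK 293T cells carrying a UAS-driven bla reporter got compound and 50 uM CDCA (final) for 16 h; ATP-based luminescence followed.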
# [16] = qHTS assay to identify small molecule agonists of the RXR signaling pathway - cell viability counter screen (AID 1159529); note: nearly all actives have a fitted effect of over 50% in size; note: potency is the fitted concentration of half-maximal effect
# Method in brief: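 Cell viability is measured by CellTiter-Glo luminescence, 30 min at room temperature, in wells already read for beta-lactamase. Engineered HEK 293T cells (RXR-alpha-UAS-bla) are dosed 16 hr at 37 C. Tetraoctyl ammonium bromide serves as positive control.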
# [17] = target: Vitamin D3 receptor (Homo sapiens) (UniProt P11473); test: qHTS assay to identify small molecule antagonists of the vitamin D receptor (VDR) signaling pathway (AID 743223; active = well fitted inhibition curve with a large enough effect in the signal ratio in the repeat runs, not every such curve was filed as active; the % refers to the signal ratio; note: potency is the fitted concentration of half-maximal effect)
# Method in brief: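 Fluorescence from LiveBLAzer B/G FRET substrate, read after 2 h at room temperature, reflects beta-lactamase reporter activity in VDR-bla cells treated 16 h at 37C with compounds and agonist 1alpha,25-dihydroxyvitamin D3 (3 nM final).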
# [18] = target: Vitamin D3 receptor (Homo sapiens) (UniProt P11473); test: qHTS assay to identify small molecule agonists of the vitamin D receptor (VDR) signaling pathway (AID 743222; calls by dose curve)
# Method in brief: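 Agonist activity measured in VDR-bla reporter cells. Exposure 16 h, 37C, 5% CO2; detection by B/G FRET substrate, 2 h RT.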
# [19] = target: Retinoic acid receptor RXR-alpha (Homo sapiens) (UniProt P19793); test: qHTS assay to identify small molecule agonists of the RXR signaling pathway (AID 1159527; calls by dose curve; note: nearly all actives have a fitted effect of over 35% in size)
# Method in brief: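 qHTS of the Tox21 10K library in GeneBLAzer RXR-alpha HEK 293T cells carrying a beta-lactamase reporter […]; 16 hr treatment, 9-cis retinoic acid as agonist control, FRET read-out.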
# [20] = target: Peroxisome proliferator-activated receptor delta (Homo sapiens) (UniProt Q03181); test: qHTS assay to identify small molecule antagonists of the peroxisome proliferator-activated receptor delta (PPARd) signaling pathway (AID 743215; active = well fitted inhibition curve with a large enough effect in the signal ratio in the repeat runs, not every such curve was filed as active; the % refers to the signal ratio;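 note: cells stimulated with agonist L165041 at 300 nM final during compound exposure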; note: potency is the fitted concentration of half-maximal effect)
# Method in brief: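 Antagonist-mode beta-lactamase reporter screen: HEK293H cells with UAS-bla under PPARd control, stimulated by 300 nM L165041 (final) alongside test compound for 17 h at 37 C, then FRET fluorescence after 2 h substrate incubation.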
# Retinoic acid receptor RXR-alpha (Homo sapiens), sequence (P19793 whole entry, looked up): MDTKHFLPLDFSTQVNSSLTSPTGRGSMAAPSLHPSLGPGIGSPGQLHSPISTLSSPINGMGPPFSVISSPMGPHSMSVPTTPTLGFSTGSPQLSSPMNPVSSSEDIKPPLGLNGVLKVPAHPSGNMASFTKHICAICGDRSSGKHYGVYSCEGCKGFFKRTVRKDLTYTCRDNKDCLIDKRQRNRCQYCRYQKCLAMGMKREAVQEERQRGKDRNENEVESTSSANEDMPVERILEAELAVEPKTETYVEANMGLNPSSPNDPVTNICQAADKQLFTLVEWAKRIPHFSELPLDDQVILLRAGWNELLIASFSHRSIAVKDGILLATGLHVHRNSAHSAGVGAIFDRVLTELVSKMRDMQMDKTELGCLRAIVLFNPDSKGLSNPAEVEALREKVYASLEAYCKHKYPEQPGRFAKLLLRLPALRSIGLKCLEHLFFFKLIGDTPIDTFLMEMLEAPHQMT
# Peroxisome proliferator-activated receptor delta (Homo sapiens), sequence (Q03181 whole entry, looked up): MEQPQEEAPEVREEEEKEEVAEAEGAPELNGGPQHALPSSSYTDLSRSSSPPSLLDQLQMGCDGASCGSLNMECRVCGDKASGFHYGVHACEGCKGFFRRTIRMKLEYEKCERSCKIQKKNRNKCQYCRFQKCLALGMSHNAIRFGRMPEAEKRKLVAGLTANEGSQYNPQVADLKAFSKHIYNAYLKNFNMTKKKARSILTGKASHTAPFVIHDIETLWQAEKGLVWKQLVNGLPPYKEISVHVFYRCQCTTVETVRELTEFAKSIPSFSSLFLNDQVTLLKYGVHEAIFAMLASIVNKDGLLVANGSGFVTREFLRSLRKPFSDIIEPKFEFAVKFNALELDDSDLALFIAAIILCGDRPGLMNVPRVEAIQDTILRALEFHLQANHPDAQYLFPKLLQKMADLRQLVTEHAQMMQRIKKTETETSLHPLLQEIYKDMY
# Vitamin D3 receptor (Homo sapiens), sequence (P11473 whole entry, looked up): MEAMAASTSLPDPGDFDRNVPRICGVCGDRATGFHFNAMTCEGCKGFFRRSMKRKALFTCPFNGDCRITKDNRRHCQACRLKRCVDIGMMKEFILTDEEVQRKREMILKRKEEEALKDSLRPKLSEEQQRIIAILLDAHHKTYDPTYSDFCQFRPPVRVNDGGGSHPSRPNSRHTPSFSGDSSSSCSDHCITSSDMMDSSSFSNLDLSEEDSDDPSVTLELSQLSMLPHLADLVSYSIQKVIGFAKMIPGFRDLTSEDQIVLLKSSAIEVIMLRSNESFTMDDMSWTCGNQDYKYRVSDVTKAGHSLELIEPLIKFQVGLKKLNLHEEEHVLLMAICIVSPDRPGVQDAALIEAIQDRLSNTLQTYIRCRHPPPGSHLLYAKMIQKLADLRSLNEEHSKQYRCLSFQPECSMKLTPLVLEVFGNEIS
# Bile acid receptor (Homo sapiens), sequence (Q96RI1 whole entry, looked up): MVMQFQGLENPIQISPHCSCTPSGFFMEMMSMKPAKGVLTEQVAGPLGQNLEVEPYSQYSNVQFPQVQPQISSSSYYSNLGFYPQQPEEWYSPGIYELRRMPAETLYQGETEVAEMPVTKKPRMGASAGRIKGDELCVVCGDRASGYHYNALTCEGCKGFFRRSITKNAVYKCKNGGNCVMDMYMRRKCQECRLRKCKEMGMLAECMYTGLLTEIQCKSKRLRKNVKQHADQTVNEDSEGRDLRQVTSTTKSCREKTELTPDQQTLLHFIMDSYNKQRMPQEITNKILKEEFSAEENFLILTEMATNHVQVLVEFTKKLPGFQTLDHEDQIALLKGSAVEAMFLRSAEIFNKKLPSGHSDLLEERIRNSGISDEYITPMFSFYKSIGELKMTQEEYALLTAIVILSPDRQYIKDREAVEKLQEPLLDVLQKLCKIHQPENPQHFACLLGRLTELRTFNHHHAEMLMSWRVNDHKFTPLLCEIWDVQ
smiles,measurement,setting,value
C[C@H]1O[C@@H](O[C@H]2CC[C@@]3(C)[C@H](CC[C@@H]4[C@@H]3C[C@@H](O)[C@]3(C)[C@@H](C5=CC(=O)OC5)CC[C@]43O)C2)C[C@H](O)[C@@H]1O[C@H]1C[C@H](O)[C@H](O[C@H]2C[C@H](O)[C@H](O[C@@H]3O[C@H](CO)[C@@H](O)[C@H](O)[C@H]3O)[C@@H](C)O2)[C@@H](C)O1,Potency,[1],0.298 µM (active)
same,outcome,[2],inactive
same,Potency,[3],0.298 µM (active)
same,Potency,[4],0.338 µM (active)
same,Potency,[5],inactive
same,Potency,[6],inactive
same,Potency,[7],inactive
same,Potency,[8],inactive
CCCOC(=O)c1ccc(O)cc1,outcome,[9],inactive
same,Potency,[10],inactive
same,Potency,[11],inactive
same,Potency,[6],inactive
same,Potency,[8],inactive
COc1cc([C@@H]2c3cc4c(cc3[C@@H](O[C@@H]3O[C@@H]5CO[C@@H](C)O[C@H]5[C@H](O)[C@H]3O)[C@H]3COC(=O)[C@H]23)OCO4)cc(OC)c1O,outcome,[9],inactive
same,Potency,[12],21.6 µM (active)
same,Potency,[13],inactive
same,Potency,[14],inactive
same,outcome,[2],inactive
same,Potency,[15],inactive
same,Potency,[3],21.6 µM (active)
same,Potency,[4],inactive
same,Potency,[5],inactive
same,Potency,[8],67.8 µM (active)
Oc1ccc(C2(c3ccc(O)c(C4CCCCC4)c3)CCCCC2)cc1C1CCCCC1,Potency,[5],24.3 µM (active)
same,Potency,[16],19.5 µM (active)
same,Potency,[8],27.3 µM (active)
O=[N+]([O-])c1ccc(O)c2ncccc12,Potency,[14],inactive
same,outcome,[2],inactive
same,Potency,[15],inactive
same,Potency,[17],9.52 µM (active)
same,Potency,[4],inactive
same,Potency,[5],23.7 µM (active)
same,Potency,[7],inactive
same,Potency,[8],inactive
CCCCCc1ccc(O)cc1,Potency,[10],inactive
same,Potency,[7],inactive
same,Potency,[8],inactive
O=C1Cc2ccccc2C1,Potency,[8],inactive
CC1=C(/C=C/C(C)=C/C=C/C(C)=C\C(=O)O)C(C)(C)CCC1,Potency,[12],inactive
same,Potency,[3],inactive
same,Potency,[4],inactive
same,Potency,[11],inactive
same,Potency,[6],inactive
same,Potency,[7],inactive
same,Potency,[8],inactive
CCN(CC)c1ccc2c(c1)Oc1cc(N(CC)CC)ccc1C21OC(=O)c2ccccc21,Potency,[11],inactive
same,Potency,[8],inactive
CCCCCCCCCCCCN1CCCC1=O,Potency,[1],54.9 µM (active)
same,outcome,[9],inactive
same,outcome,[18],inactive
same,Potency,[3],49 µM (active)
same,Potency,[10],inactive
same,Potency,[19],inactive
same,Potency,[16],54.9 µM (active)
same,Potency,[7],inactive
same,Potency,[8],inactive
CC(Cc1ccc(O)c(O)c1)C(C)Cc1ccc(O)c(O)c1 (configuration not stated),Potency,[1],inactive
same,Potency,[12],inactive
same,Potency,[14],inactive
same,outcome,[2],inactive
same,Potency,[15],inactive
same,outcome,[18],inactive
same,Potency,[3],inactive
same,Potency,[4],inactive
same,Potency,[10],6.86 µM (active)
same,Potency,[11],inactive
same,Potency,[19],inactive
same,Potency,[8],inactive
c1ccc(-c2ccc(C(c3ccccc3)n3ccnc3)cc2)cc1 (configuration not stated),Potency,[1],29.8 µM (active)
same,outcome,[9],inactive
same,Potency,[20],26.6 µM (active)
same,outcome,[18],inactive
same,Potency,[17],inactive
same,Potency,[4],inactive
same,Potency,[10],15 µM (active)
same,Potency,[11],inactive
same,Potency,[16],inactive
same,Potency,[7],inactive
same,Potency,[8],inactive
c1ccc(-c2nc3ccccc3[nH]2)cc1,Potency,[11],inactive
same,Potency,[6],inactive
same,Potency,[19],inactive
same,Potency,[16],inactive
same,Potency,[8],inactive
O=C1CCCCCCCCCCCCCC1,Potency,[1],inactive
same,outcome,[9],inactive
same,Potency,[12],inactive
same,Potency,[20],inactive
same,Potency,[14],inactive
same,Potency,[15],inactive
same,outcome,[18],inactive
same,Potency,[17],inactive
same,Potency,[3],inactive
same,Potency,[4],inactive
same,Potency,[11],inactive
same,Potency,[6],inactive
same,Potency,[19],inactive
same,Potency,[16],inactive
same,Potency,[7],inactive
same,Potency,[8],inactive
Cc1cc(C)c(O)c(C(C)(C)C)c1,Potency,[11],inactive
same,Potency,[19],inactive
same,Potency,[8],inactive
Oc1cccc2c(O)cccc12,Potency,[10],68.6 µM (active)
same,Potency,[19],inactive
O=C(c1ccccc1)c1ccc(Cl)cc1,Potency,[5],inactive
same,Potency,[8],inactive

# Reference: PubChem BioAssay (Tox21)
